Results: article PMC10726135, “HNF4α isoforms regulate the circadian balance between carbohydrate and lipid metabolism in the liver”
In all, about 18,000 sequences were measured (“log2 normalized intensity”: median about 0.39, highest 2% from about 6.6 on). The list comes from a sample in which the highest values are over-represented; it also holds similar and randomly drawn sequences.

target: T1, HNF4alpha2 (COS-7 nuclear extract) (Homo sapiens, UniProt P41235 1-474); test: protein-binding microarray; COS-7 nuclear extract on double-stranded Agilent 4x180k PBM; binding buffer, salt, pH and temperature not given in the material; high values mean tight binding; settings: chain copies: 2; label: 3' end of strand 1 on the slide; dsDNA, one strand shown
T1 sequence: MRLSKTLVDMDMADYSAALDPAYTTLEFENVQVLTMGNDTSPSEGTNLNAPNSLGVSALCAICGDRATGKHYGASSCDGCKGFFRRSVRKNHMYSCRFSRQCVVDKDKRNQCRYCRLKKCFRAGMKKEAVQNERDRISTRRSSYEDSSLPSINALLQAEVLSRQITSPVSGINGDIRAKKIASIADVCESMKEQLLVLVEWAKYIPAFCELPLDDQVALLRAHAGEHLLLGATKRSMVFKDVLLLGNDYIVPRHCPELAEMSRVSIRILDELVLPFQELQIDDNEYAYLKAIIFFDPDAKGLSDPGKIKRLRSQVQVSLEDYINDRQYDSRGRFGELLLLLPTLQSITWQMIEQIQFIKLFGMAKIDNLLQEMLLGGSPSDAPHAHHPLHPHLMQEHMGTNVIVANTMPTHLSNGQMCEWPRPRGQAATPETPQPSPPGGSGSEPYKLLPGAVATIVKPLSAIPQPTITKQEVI
Outline: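 Binding signal was defined as the normalized, background-corrected gProcessedSignal reported by Agilent software. It came from nuclear extracts of COS-7 cells transiently transfected with a human HNF4α isoform expression vector, applied to a custom Agilent SurePrint G3 4x180k array. That array held ~44,000 test sequences in quadruplicate as double-stranded ~60-nt oligonucleotides, and bound HNF4α was imaged at 2-µm resolution on an Agilent G2565CA scanner.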

Row | Sequence | binding signal
1 | AAAGCCTAGGCTCCAGGGCACTGCCCTTTGGCCTAGGGAGATTAGAGTATCGGTCGA | 3 log2 normalized intensity
2 | AGTGAACTCAAAGAAAAGTTATGTTGGGCAGCCTAGGGAGATTAGAGTATCGGTCGA | 1.17 log2 normalized intensity
3 | ATAAGACACATTCCATGCTTATCAGTGTACGCCTAGGGAGATTAGAGTATCGGTCGA | 0.893 log2 normalized intensity
4 | TTGAAAGGGACTTAGAATCGAATTGTGAAAGCCTAGGGAGATTAGAGTATCGGTCGA | -0.196 log2 normalized intensity
5 | AATGACCTTTGTCCAGCTGTGCCGAGCCTGGCCTAGGGAGATTAGAGTATCGGTCGA | 4.02 log2 normalized intensity
6 | TCTTATGTCCCTCCTGACCTTTGGACTTGAGCCTAGGGAGATTAGAGTATCGGTCGA | 10.3 log2 normalized intensity
7 | ACATCAGAAGTTGGACTTTGTACATTCCAAGCCTAGGGAGATTAGAGTATCGGTCGA | 7.69 log2 normalized intensity
8 | GACATTCCTTCAGCGTGAACTTTGACATGAGCCTAGGGAGATTAGAGTATCGGTCGA | 5.5 log2 normalized intensity
9 | CTGAGCCTCAGAACCATTTGTGAGGATGGGGCCTAGGGAGATTAGAGTATCGGTCGA | -0.528 log2 normalized intensity
10 | TTAAGATTTGACCCTTGGCCAGGTGCAGTGGCCTAGGGAGATTAGAGTATCGGTCGA | 4.65 log2 normalized intensity
11 | CCTTTTATTTTCTTATCTGCCTAGGCATTTGCCTAGGGAGATTAGAGTATCGGTCGA | 1.33 log2 normalized intensity
12 | CCCTGCAGTCCTCTGCTTATCTGGCCTGCTGCCTAGGGAGATTAGAGTATCGGTCGA | -0.935 log2 normalized intensity
13 | CCTTTACCCTGACCTGTCAAGCAATGATCTGCCTAGGGAGATTAGAGTATCGGTCGA | 1.25 log2 normalized intensity
14 | GGCTTGATCCCTGAACTTTGCTCCCACCCTGCCTAGGGAGATTAGAGTATCGGTCGA | 5.57 log2 normalized intensity
15 | GCGTGAGCCACCGCGCCCCGCCCCCAGTGCGCCTAGGGAGATTAGAGTATCGGTCGA | 5.65 log2 normalized intensity
16 | CTTAAAGGCCTGTGTCGATGTTAACGCTAAGCCTAGGGAGATTAGAGTATCGGTCGA | -0.828 log2 normalized intensity
17 | CATCTTTGAGCTGGATGACCTTTGTCCTGGGCCTAGGGAGATTAGAGTATCGGTCGA | 8.57 log2 normalized intensity
18 | TGGGTGGGGGAAGTGTGGTCAAGGGTCAGTGCCTAGGGAGATTAGAGTATCGGTCGA | 4 log2 normalized intensity
19 | AGGGGTTACTAGTGAGTTGGACTTTGGACCGCCTAGGGAGATTAGAGTATCGGTCGA | 11.6 log2 normalized intensity
20 | GGCTTGTACCTTGACCTTCTCTGTTAACCCGCCTAGGGAGATTAGAGTATCGGTCGA | 4.27 log2 normalized intensity
21 | ACTCATTTCACATTGGTGCCCTTTGCCTTTGCCTAGGGAGATTAGAGTATCGGTCGA | 3.97 log2 normalized intensity
22 | AAGATGGGCATTAGGTGGACAGGGGTGTGTGCCTAGGGAGATTAGAGTATCGGTCGA | 1.78 log2 normalized intensity
23 | CAATAAGGACTTTGGACCGTCTTGTGGATCGCCTAGGGAGATTAGAGTATCGGTCGA | 5.92 log2 normalized intensity
24 | CACTATCACCAGGATGGGCCATGACCTTTAGCCTAGGGAGATTAGAGTATCGGTCGA | 4.48 log2 normalized intensity
25 | TCACCAGGATGGGCCATGACCTTTACCCCCGCCTAGGGAGATTAGAGTATCGGTCGA | 9.28 log2 normalized intensity
26 | ACCCACCCACACCTCCCCTTTGTTTAACTTGCCTAGGGAGATTAGAGTATCGGTCGA | 2.8 log2 normalized intensity
27 | TATTCCAGGCACAAGAATGGTCATTCTCTGGCCTAGGGAGATTAGAGTATCGGTCGA | -0.977 log2 normalized intensity

Row | Sequence | binding signal
28 | GAACTCTGACCTTTGCCCCCAGCCTCTCACGCCTAGGGAGATTAGAGTATCGGTCGA | 8.72 log2 normalized intensity
29 | ATGACCTCTTTTAGTAACTGACTTTAACTTGCCTAGGGAGATTAGAGTATCGGTCGA | 1.5 log2 normalized intensity
30 | TTTCTCCTCTCTGGGCTTCCATTGTGATTCGCCTAGGGAGATTAGAGTATCGGTCGA | 1.02 log2 normalized intensity
31 | CTAAAAACATTGTGGAGCTCATGTAAGGTCGCCTAGGGAGATTAGAGTATCGGTCGA | 1.62 log2 normalized intensity
32 | GTTGCTTCCACCTATGAGTCTGTAAAGTCAGCCTAGGGAGATTAGAGTATCGGTCGA | 0.468 log2 normalized intensity
33 | TCATTTTACAGATAAGGAAACCAAGGTCCAGCCTAGGGAGATTAGAGTATCGGTCGA | 1.45 log2 normalized intensity
34 | GGAGTGACCCTGGGAGCAAAGGTCAAGAGTGCCTAGGGAGATTAGAGTATCGGTCGA | 6.55 log2 normalized intensity
35 | AACAAAAAGGGCAAAGGTCAGCTCATTCCCGCCTAGGGAGATTAGAGTATCGGTCGA | 6.63 log2 normalized intensity
36 | ATGCATAGAAGTATGTCTGGGATTTGAAGGGCCTAGGGAGATTAGAGTATCGGTCGA | -0.542 log2 normalized intensity
37 | TTTCCCTGGTCGACCTCCCCGTCACCCTCCGCCTAGGGAGATTAGAGTATCGGTCGA | 4.15 log2 normalized intensity
38 | TTGGTCTGCTGAGTCTCATGATTAGATTGAGCCTAGGGAGATTAGAGTATCGGTCGA | 0.746 log2 normalized intensity
39 | CCCATCCAAAGGTCAGCAATCTCAAAGACTGCCTAGGGAGATTAGAGTATCGGTCGA | 2.36 log2 normalized intensity
40 | ATTCCAAAAAGCTTTTGTCATGACCTTCGCGCCTAGGGAGATTAGAGTATCGGTCGA | 4.71 log2 normalized intensity
41 | GCCACCTTGGTGAGAGATTAAACATGCTCTGCCTAGGGAGATTAGAGTATCGGTCGA | 0.469 log2 normalized intensity
42 | CTTTGGACTTTCAAAAGTTAAGGTCAAGACGCCTAGGGAGATTAGAGTATCGGTCGA | 1.94 log2 normalized intensity
43 | AGGGATTGTTTAGGTACAAAGTCCATTGGAGCCTAGGGAGATTAGAGTATCGGTCGA | 7.7 log2 normalized intensity
44 | ACAAGCAACCCTCCTCCCTTTGGCCATGAAGCCTAGGGAGATTAGAGTATCGGTCGA | 1.54 log2 normalized intensity
45 | TGAGACATTTTGTCTTTTCTCCCCTGACTAGCCTAGGGAGATTAGAGTATCGGTCGA | 2.63 log2 normalized intensity
46 | CTATCACTGTCTAGCTGTGTAACCCTGGACGCCTAGGGAGATTAGAGTATCGGTCGA | 1.48 log2 normalized intensity
47 | CCTTTGACCTTCGGCTTCCCCAGAGAAAGAGCCTAGGGAGATTAGAGTATCGGTCGA | 3.03 log2 normalized intensity
48 | GGATAATGTGCCCTTTGTACCTGGGGCAAAGCCTAGGGAGATTAGAGTATCGGTCGA | 5.03 log2 normalized intensity
49 | TCCCTTGCTCCACCCTTCTATCCCCTTATCGCCTAGGGAGATTAGAGTATCGGTCGA | 2.8 log2 normalized intensity
50 | CTTTGGCCAAGGGCAGTGTTTGCCCAGCTTGCCTAGGGAGATTAGAGTATCGGTCGA | 0.106 log2 normalized intensity
51 | ACAAATGAGGGGACAAAGTTCGTGGAAAGTGCCTAGGGAGATTAGAGTATCGGTCGA | 2.91 log2 normalized intensity
52 | TCAGCCTTAACTCAAAAGGCCAAAGTCCAAGCCTAGGGAGATTAGAGTATCGGTCGA | 8.38 log2 normalized intensity
53 | GATGACATCATCTGTTTGTACGCGTCGAACGCCTAGGGAGATTAGAGTATCGGTCGA | -0.199 log2 normalized intensity
54 | CAGTTTGAAATTAGGCAATATGAGTAGAGCGCCTAGGGAGATTAGAGTATCGGTCGA | -0.693 log2 normalized intensity
